# Test results taken from PubChem BioAssay (NCATS).
# A number with no mark means an inactive call. Records with an inconclusive call do not appear. Entries that show only a call come without a potency. Active and inactive are the calls of the source. Unless noted, calls come from the whole dose curve; as a rule, active = well fitted curve in the direction sought with a large enough effect; inconclusive = small, poorly fitted or top-dose-only effect, or another doubt; inactive = no such curve, though single readings can be large; an effect the other way counts as inactive or inconclusive.
# Experiments:
# [1] = target: ATP-dependent 6-phosphofructokinase (Trypanosoma brucei brucei) (UniProt O15648); assay: qHTS Assay to Find Inhibitors of T. brucei phosphofructokinase: hit validation (AID 492961);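 note: luminescence reports ADP formed as PFK phosphorylates fructose-6-phosphate with ATP; series mostly up to about 51 µM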
# ATP-dependent 6-phosphofructokinase (Trypanosoma brucei brucei), sequence (O15648 whole entry, looked up): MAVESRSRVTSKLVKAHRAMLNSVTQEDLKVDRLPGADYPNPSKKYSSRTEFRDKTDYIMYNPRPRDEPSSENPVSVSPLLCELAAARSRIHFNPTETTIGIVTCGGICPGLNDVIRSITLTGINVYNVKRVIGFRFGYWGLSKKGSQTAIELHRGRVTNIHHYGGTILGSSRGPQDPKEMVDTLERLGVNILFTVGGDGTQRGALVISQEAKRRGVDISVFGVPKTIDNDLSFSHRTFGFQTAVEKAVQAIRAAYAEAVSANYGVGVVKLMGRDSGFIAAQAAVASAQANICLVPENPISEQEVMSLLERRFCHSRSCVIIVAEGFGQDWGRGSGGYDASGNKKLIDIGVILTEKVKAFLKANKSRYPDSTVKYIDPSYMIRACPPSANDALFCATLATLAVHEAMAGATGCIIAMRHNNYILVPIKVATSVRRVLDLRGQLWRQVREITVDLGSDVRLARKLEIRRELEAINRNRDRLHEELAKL
# Method in brief: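 In this biochemical qHTS validation, titrated compounds were tested against 1.25 nM PFK with 0.1 mM ATP and 0.5 mM F6P. Percent activity came from controls lacking or containing enzyme.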
# [2] = target: Chromobox protein homolog 1 (Homo sapiens) (UniProt P83916); assay: qHTS Validation Assay for Inhibitors of HP1-beta Chromodomain Interactions with Methylated Histone Tails (AID 488953);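 note: loss of AlphaScreen luminescence from HP1-beta binding biotinylated H3K9me3 peptide; series mostly up to about 110 µM; nearly all actives have a fitted effect of over 50% in size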
# Chromobox protein homolog 1 (Homo sapiens), sequence (P83916 whole entry, looked up): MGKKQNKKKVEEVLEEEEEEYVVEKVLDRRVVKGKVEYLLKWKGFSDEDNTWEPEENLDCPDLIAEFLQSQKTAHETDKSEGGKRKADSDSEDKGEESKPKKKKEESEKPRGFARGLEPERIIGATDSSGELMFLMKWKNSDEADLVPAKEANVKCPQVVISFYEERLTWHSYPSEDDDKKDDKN
# Method in brief: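 Disruption of preformed HP1-beta:H3K9me3 peptide complexes (both 50 nM, PBS pH 7.4 with 0.01% Tween-20) is measured by AlphaScreen after 30 min compound exposure at room temperature, using streptavidin donor and nickel chelate acceptor beads at 10 ug/mL final.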
# [3] = target: Methanococcus maripaludis chaperonin (MmCpn) (UniProt Q6LX38); assay: High-Throughput Screening for Modulators of Cytosolic Chaperonin Activity: MmCpn Primary Screen (AID 488978)
# Methanococcus maripaludis chaperonin (MmCpn), sequence (Q6LX38 1-543): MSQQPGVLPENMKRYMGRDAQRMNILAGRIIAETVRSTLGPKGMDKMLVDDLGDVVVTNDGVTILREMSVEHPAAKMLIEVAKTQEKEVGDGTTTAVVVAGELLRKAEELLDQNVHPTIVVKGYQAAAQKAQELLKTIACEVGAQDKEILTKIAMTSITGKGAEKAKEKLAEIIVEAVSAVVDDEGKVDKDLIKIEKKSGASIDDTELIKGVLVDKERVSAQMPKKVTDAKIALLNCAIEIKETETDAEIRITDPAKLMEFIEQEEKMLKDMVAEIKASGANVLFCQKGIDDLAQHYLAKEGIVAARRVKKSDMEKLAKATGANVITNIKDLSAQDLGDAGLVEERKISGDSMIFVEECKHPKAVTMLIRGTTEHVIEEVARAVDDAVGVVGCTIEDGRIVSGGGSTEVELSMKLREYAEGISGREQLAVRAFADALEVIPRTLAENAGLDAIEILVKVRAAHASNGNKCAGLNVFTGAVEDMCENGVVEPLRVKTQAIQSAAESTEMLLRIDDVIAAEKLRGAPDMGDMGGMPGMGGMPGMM
# Method in brief: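 HTRF readout (320 nm excitation, 590/665 nm emission) of ADP generated by 50 nM MmCpn hydrolysing 30 uM ATP during 10 min at 37C; compound preincubated 5 min RT.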
# [4] = target: Thyrotropin receptor (Homo sapiens) (UniProt P16473); assay: qHTS Assay for Antagonists of the Thyroid Stimulating Hormone Receptor (AID 488980); note: series mostly up to about 58 µM
# Thyrotropin receptor (Homo sapiens), sequence (P16473 whole entry, looked up): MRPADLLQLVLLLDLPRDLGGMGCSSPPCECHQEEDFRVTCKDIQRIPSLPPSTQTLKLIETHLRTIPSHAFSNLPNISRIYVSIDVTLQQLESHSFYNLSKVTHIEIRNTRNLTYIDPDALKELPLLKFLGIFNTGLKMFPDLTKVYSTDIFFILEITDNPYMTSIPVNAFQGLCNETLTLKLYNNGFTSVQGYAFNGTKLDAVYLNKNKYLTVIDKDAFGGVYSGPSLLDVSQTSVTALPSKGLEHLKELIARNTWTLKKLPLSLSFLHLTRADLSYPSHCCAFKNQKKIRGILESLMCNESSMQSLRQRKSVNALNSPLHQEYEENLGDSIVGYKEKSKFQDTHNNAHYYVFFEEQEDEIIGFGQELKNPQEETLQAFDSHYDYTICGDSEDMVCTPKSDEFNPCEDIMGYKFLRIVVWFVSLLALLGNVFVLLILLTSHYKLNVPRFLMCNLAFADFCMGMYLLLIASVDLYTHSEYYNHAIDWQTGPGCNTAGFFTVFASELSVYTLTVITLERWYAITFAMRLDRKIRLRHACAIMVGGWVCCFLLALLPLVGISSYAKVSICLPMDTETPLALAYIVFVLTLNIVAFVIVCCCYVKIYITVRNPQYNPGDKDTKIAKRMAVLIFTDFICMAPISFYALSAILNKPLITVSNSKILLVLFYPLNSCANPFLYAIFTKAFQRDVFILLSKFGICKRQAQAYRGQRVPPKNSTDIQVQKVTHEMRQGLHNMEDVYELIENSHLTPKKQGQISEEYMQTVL
# Method in brief: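 Inhibition of TSH-stimulated cAMP accumulation was quantified by homogeneous time-resolved FRET in TSHR-transfected HEK293 cells. Agonist: TSH, 4 nM final (EC80).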
# [5] = target: D(1A) dopamine receptor (Homo sapiens) (UniProt P21728); assay: HTS Assay for Allosteric Agonists of the Human D1 Dopamine Receptor: Primary Screen for Agonists (AID 488981)
# D(1A) dopamine receptor (Homo sapiens), sequence (P21728 whole entry, looked up): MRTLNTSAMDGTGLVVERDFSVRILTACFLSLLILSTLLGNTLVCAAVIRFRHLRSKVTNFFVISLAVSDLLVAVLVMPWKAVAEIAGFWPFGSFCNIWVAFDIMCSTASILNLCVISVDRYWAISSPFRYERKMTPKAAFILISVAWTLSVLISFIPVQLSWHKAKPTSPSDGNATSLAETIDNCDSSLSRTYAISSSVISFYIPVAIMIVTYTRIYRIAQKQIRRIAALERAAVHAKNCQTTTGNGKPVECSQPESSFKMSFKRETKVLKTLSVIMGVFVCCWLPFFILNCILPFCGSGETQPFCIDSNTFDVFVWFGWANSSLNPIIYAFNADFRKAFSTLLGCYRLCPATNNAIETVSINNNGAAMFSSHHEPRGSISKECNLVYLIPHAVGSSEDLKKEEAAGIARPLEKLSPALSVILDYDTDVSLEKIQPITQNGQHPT
# Method in brief: (§1)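 Calcium flux in an inducible, force-coupled HEK293 Trex D1 line (overnight at 30 C): agonist mode is the 180 s kinetic read after compound; potentiator mode is the following 180 s read after dopamine at EC20.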
# [6] = target: D(1A) dopamine receptor (Homo sapiens) (UniProt P21728); assay: HTS Assay for Allosteric Agonists of the Human D1 Dopamine Receptor: Primary Screen for Potentiators (AID 488982)
# Method in brief: as §1
# [7] = target: D(1A) dopamine receptor (Homo sapiens) (UniProt P21728); assay: HTS Assay for Allosteric Agonists of the Human D1 Dopamine Receptor: Primary Screen for Antagonists (AID 488983);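 note: calcium flux response to an EC80 dopamine challenge measured with no-wash dye; nearly all actives have a fitted effect of over 65% in size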
# Method in brief: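 Kinetic fluorescence at 1 cycle/sec tracked intracellular calcium in force-coupled, tetracycline-inducible HEK293 T-REx D1 cells. Loss of response to an EC80 dopamine dose, given 180 s after compound, marked antagonists.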
# [8] = Validation screen for small molecules that induce genotoxicity in human embryonic kidney (HEK293T) cells expressing luciferase-tagged ELG1 (AID 493106); details: luminescence; note: potency is the fitted concentration of half-maximal effect
# Method in brief: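 Cells were dispensed at 2,000 per well, then 23 nL compound or DMSO was pinned in. After 16 hr at 37 °C and 5% CO2, ONE-Glo reagent was added. Luciferase activity was measured following 30 min at room temperature.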
# [9] = target: Thyrotropin-releasing hormone receptor (Homo sapiens) (UniProt P34981); assay: qHTS for Small Molecule Agonists and Allosteric Enhancers of Human TRH Receptor: Validation Screen for Agonists (AID 493127;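 active = calcium activation more than 3 SD above the typical response in the agonist read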;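 note: intracellular calcium rise by fluo-8 fluorescence before TRH EC20 addition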); details: TRH receptor agonist cell assay; at 2 µM; hits give high values
# Thyrotropin-releasing hormone receptor (Homo sapiens), sequence (P34981 whole entry, looked up): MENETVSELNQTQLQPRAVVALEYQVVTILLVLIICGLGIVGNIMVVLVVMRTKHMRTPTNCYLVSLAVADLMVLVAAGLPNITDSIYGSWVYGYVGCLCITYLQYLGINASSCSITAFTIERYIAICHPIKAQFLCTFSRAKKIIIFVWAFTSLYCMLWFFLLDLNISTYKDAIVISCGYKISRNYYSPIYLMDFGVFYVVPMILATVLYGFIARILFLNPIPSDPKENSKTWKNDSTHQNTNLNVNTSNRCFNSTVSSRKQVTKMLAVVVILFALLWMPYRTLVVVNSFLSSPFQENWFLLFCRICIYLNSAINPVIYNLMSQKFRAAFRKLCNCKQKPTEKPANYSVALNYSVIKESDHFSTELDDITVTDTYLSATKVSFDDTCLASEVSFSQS
# Method in brief: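 Compounds are added by online pintool to dye-loaded TRHR cells while fluorescence is recorded every second. A rise in calcium signal during the agonist read marks activation; a later 10 nM TRH addition (EC20) serves the separate enhancer mode.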
# [10] = target: Transient receptor potential cation channel subfamily V member 1 (Homo sapiens) (UniProt Q8NER1); assay: HTS Assay for Compounds that Act as Enhancers of the Vanilloid Receptor 1 (AID 488979)
# Transient receptor potential cation channel subfamily V member 1 (Homo sapiens), sequence (Q8NER1 whole entry, looked up): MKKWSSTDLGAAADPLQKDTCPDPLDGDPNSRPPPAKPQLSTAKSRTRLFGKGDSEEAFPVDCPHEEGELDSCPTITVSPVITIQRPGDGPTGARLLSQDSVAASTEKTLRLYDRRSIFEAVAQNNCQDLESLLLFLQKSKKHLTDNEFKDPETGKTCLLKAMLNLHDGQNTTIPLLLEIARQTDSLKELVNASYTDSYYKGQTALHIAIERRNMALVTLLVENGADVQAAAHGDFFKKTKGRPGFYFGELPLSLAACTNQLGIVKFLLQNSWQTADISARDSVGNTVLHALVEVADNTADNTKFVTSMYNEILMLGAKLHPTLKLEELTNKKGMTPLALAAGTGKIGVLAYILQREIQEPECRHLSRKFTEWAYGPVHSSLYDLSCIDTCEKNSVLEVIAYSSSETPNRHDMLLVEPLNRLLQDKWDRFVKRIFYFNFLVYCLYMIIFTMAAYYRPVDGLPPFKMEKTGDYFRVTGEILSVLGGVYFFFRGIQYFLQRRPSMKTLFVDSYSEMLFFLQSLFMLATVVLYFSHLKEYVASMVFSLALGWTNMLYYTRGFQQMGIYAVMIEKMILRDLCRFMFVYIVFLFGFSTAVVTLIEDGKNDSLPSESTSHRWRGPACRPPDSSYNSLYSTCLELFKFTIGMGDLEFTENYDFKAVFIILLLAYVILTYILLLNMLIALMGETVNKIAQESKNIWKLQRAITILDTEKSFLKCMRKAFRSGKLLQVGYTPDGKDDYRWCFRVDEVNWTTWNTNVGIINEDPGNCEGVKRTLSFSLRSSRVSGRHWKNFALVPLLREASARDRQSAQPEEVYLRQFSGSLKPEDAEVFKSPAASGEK
# Method in brief: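 Calcium influx kinetics via Fluo-8 (480/520 nm) in TRPV1-expressing cells, 2000/well cultured overnight at 35.5C. Compound-alone read 3 min (agonist phase), followed by EC20 capsaicin challenge for 2 min (enhancer phase).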
structure (smiles),measurement,setting,value
Nc1ccc(S(=O)(=O)Nc2ncccn2)cc1,outcome,[1],inactive
CC[C@H]1CN2CCc3cc(OC)c(OC)cc3[C@H]2C[C@@H]1C[C@@H]1NCCc2cc(OC)c(OC)cc21,outcome,[1],inactive
O=c1[nH]c(=O)n(C2CCCO2)cc1F (configuration not stated),outcome,[1],inactive
CC=CC1=C(C(=O)O)N2C(=O)[C@H](NC(=O)[C@H](N)c3ccc(O)cc3)[C@@H]2SC1,outcome,[1],inactive
C[C@H]1C[C@@H]2[C@@H]([C@@H](O)C[C@@]3(C)[C@H]2CC[C@]3(O)C(=O)CO)[C@@]2(C)C=CC(=O)C=C12,outcome,[1],inactive
Nc1ccn([C@@H]2O[C@H](CO)[C@H](O)C2(F)F)c(=O)n1,outcome,[1],inactive
COc1cc(C(=O)NS(=O)(=O)c2ccccc2C)ccc1Cc1cn(C)c2ccc(NC(=O)OC3CCCC3)cc12,outcome,[1],inactive
CN1c2cc(O)c(N=NC(N)=O)cc2CC1S(=O)(=O)O (configuration not stated),outcome,[1],inactive
CC(C)(C)NC(=O)[C@H]1CN(Cc2cccnc2)CCN1C[C@@H](O)C[C@@H](Cc1ccccc1)C(=O)N[C@H]1c2ccccc2C[C@H]1O,outcome,[1],inactive
O=c1c2ccccc2nc2n1CCc1c-2[nH]c2ccccc12,outcome,[2],inactive
same,outcome,[3],inactive
same,outcome,[4],inactive
same,outcome,[5],inactive
same,outcome,[6],inactive
same,outcome,[7],inactive
same,Potency,[8],8.2 µM (active)
same,activation,[9],-4.5%
CCC1=C[C@@H]2CN(C1)Cc1c([nH]c3ccccc13)[C@@](C(=O)OC)(c1cc3c(cc1OC)N(C)[C@@H]1[C@@](O)(C(=O)OC)[C@H](OC(C)=O)[C@]4(CC)C=CCN5CC[C@]31[C@@H]54)C2,outcome,[1],inactive
CC[C@H](CO)Nc1nc(NCc2ccccc2)c2ncn(C(C)C)c2n1,outcome,[10],inactive
same,outcome,[4],inactive
same,activation,[9],0.312%
O=C(O)CO.[NH2-].[NH2-].[Pt+2],outcome,[1],inactive
COC(=O)C1=C(C)NC(C)=C(C(=O)OCCN2CCN(C(c3ccccc3)c3ccccc3)CC2)C1c1cccc([N+](=O)[O-])c1 (configuration not stated),outcome,[1],inactive
Nc1ccn([C@@H]2CS[C@H](CO)O2)c(=O)n1,outcome,[1],inactive
CC1(C)O[C@@H]2C[C@@H]3[C@H]4C[C@@H](F)C5=CC(=O)C=C[C@]5(C)[C@@]4(F)[C@@H](O)C[C@]3(C)[C@]2(C(=O)CO)O1,outcome,[1],inactive
COc1c(N2C[C@@H]3CCCN[C@H]3C2)c(F)cc2c(=O)c(C(=O)O)cn(C3CC3)c12,outcome,[1],inactive
COC(=O)C[C@](O)(CCCC(C)(C)O)C(=O)O[C@@H]1C(OC)=C[C@]23CCCN2CCc2cc4c(cc2[C@H]13)OCO4,outcome,[1],inactive
